Compound activity from PubChem.
A selection: hits, their analogues and other compounds. The true share with any hit is near 6.9%.
SW480 rerep: DNA re-replication induction in SW480 cells. SW480 DNA re-replication, Hoechst DNA content imaging, 48 h. 340,000 compounds, 1.8% hits. Potency, µM (series often up to 46.1 µM), without a hit: at the highest dose re-replication activation, most hits filed as activators. AID 624297; note: potency is the fitted concentration of half-maximal effect; % of control where 0% means no effect; nearly all actives have a fitted effect of over 55% in size
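Quantitative HTS format with DMSO vehicle controls; 48 hr drug incubation at 37 C, then 40 min Hoechst staining and scanning imager measurement at 405 nm excitation.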
Vif-APOBEC3G blk: inhibitors of Vif-APOBEC3G interaction. HeLa A3G-eYFP + Vif (tagged APOBEC3G with the HIV-1 protein that degrades it), YFP fluorescence, overnight. Q9HC16. AID 602310. Potency, µM (series often up to 46.1 µM), for the others: at the highest dose activity, negative = active, hits mostly inhibitors. 410,000 compounds, 0.076% hits; note: potency is the fitted concentration of half-maximal effect; % is set by controls: 0 for no effect and ±100 for the full control effect; nearly all actives have a fitted effect of over 60% in size
Target sequence (Q9HC16 whole entry, looked up): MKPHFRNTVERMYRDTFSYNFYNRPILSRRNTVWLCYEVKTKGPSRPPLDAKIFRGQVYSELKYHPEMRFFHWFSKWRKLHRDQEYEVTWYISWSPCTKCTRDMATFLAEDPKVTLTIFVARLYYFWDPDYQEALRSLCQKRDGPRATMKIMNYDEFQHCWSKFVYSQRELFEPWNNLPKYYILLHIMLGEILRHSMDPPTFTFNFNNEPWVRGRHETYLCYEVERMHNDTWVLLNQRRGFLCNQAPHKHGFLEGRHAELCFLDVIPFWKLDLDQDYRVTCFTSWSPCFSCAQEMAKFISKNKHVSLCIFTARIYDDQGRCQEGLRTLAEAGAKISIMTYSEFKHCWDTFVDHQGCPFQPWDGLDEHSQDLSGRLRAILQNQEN
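HeLa cells stably expressing Vif and C-terminally eYFP-tagged A3G, seeded overnight at 37 deg C, then exposed to compound by pintool overnight at 37 deg C. Rise in yellow fluorescence (Ex 488/Em 500-530, Acumen) marks blocked Vif-driven A3G degradation.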
MCF10A rereplic: DNA re-replication induction in MCF 10a cells; Potency, µM (highest dose often 46.1 µM), without a hit: at the highest dose activity, positive = re-replication, actives largely listed as activators; 350,000 compounds, 2.9% hits; MCF 10A DNA re-replication, Hoechst nuclear intensity, 48 h; AID 624296; note: potency is the fitted concentration of half-maximal effect; % of control where 0% means no effect; nearly all actives have a fitted effect of over 50% in size
IL1B secr inh: inhibitors of inflammasome signaling (IL-1 beta secretion) | THP-1 LPS/ATP IL-1B secretion, AlphaLISA, 16 h; hits give low values | activity change, % at 57.5 µM | 360,000 compounds, 4.7% hits; in the data active = activity change below about -50%; inconclusive = mostly about -30% to -49%; note: % is set by controls: 0 for no effect and ±100 for the full control effect
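Secreted IL-1B measured by AlphaLISA bead assay after 16 h compound exposure of THP-1 cells; compounds (final up to 57.5 uM) added 1 h before LPS (250 ng/mL) and ATP (1.25 mM) stimulation; lower signal means less secretion.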
Vif-APOBEC3F blk: inhibitors of Vif-A3F interaction; HeLa A3F-eYFP + Vif (tagged APOBEC3F with the HIV-1 protein that degrades it), YFP fluorescence increase; Potency, µM (top dose mostly 46.1 µM), for the others: at the highest dose activity, negative = active; 390,000 compounds, 0.2% hits; AID 602313; note: potency is the fitted concentration of half-maximal effect; % of control where 0% means no effect; nearly all actives have a fitted effect of over 65% in size
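Fluorescence increase (Ex 488/Em 500-530) after overnight compound treatment at 37 deg C flags inhibition of Vif-driven A3F-eYFP loss in stable HeLa A3F-eYFP/Vif cells seeded overnight beforehand.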
Giardia kill: kills Giardia lamblia | Giardia lamblia trophozoite viability | activity change, % at 7.66 µM, hits read low | 340,000 compounds, 0.15% hits; in the data active = activity change below about -80%; inconclusive = between about -30% and that limit;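 note: parasites exposed to compound for two days anaerobically before the ATP read; % is set by controls: 0 for no effect and ±100 for the full control effect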
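Giardia trophozoites, 100 cells per well, were exposed to compounds for 48 hrs at 37 deg C under anaerobic conditions; viability was then read as ATP content by bioluminescence after 15-30 min at room temperature.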
* marks the source's active call; other numbers are inactive results; [ ] = remark or other dose. Unless noted, calls come from the whole dose curve; as a rule, active = well fitted curve in the direction sought with a large enough effect; inconclusive = small, poorly fitted or top-dose-only effect, or another doubt; inactive = no such curve, though single readings can be large; an effect the other way counts as inactive or inconclusive.

How did COc1cccc(NC(=O)CN(C)C(=O)c2cc(S(=O)(=O)N3CCCCC3)ccc2Cl)c1 do in these assays?
SW480 rerep: -0.3%; Vif-APOBEC3G blk: 0.6%; MCF10A rereplic: 0.4%; IL1B secr inh: 6.9; Vif-APOBEC3F blk: 6.5%; Giardia kill: -10.0

How did COc1cc(C(=O)N/N=C/c2sc(=O)n(-c3ccccc3)c2Cl)cc(OC)c1OC do in these assays?
SW480 rerep: -4.0%; Vif-APOBEC3G blk: -7.9%; MCF10A rereplic: -3.8%; IL1B secr inh: -70.9*; Vif-APOBEC3F blk: inconclusive; Giardia kill: 24.6

How did C=C1CC[C@@H]2[C@](C)(CO)[C@H](O)CC[C@@]2(C)[C@@H]1C/C=C1/C(=O)OCC1O (some centres not stated) do in these assays?
SW480 rerep: inconclusive; Vif-APOBEC3G blk: inconclusive; MCF10A rereplic: inconclusive; IL1B secr inh: -87.2*; Vif-APOBEC3F blk: -9.1%; Giardia kill: 1.8

What do the screens show for `Cc1sc(NC(=O)c2ccco2)nc1-c1ccc2c(c1)CC(C)N2C(=O)C1CC1` (configuration not stated)?
SW480 rerep: 6.31µM*; Vif-APOBEC3G blk: -17.1%; MCF10A rereplic: 5.01µM*; IL1B secr inh: -72.9*; Vif-APOBEC3F blk: -5.2%; Giardia kill: -5.4

Results for CC(NS(=O)(=O)OCC(Cl)(Cl)Cl)c1ccc(C(C)(C)C)cc1 (configuration not stated) ?
SW480 rerep: -0.2%; Vif-APOBEC3G blk: -15.9%; MCF10A rereplic: inconclusive; IL1B secr inh: -72.1*; Vif-APOBEC3F blk: 4.6%; Giardia kill: 7.4

How did O=c1[nH]cnc2c1ccn2C1OC(CO)C(O)C1O (configuration not stated) do in these assays?
SW480 rerep: -1.0%; Vif-APOBEC3G blk: -10.3%; MCF10A rereplic: 2.06µM*; IL1B secr inh: -13.4; Vif-APOBEC3F blk: 1.3%; Giardia kill: 12.1

How did CC1(C)CC(=O)C(C(C2=C(O)CC(C)(C)CC2=O)c2ccco2)C(=O)C1 (configuration not stated) do in these assays?
SW480 rerep: 3.3%; Vif-APOBEC3G blk: 0.0%; MCF10A rereplic: -6.2%; IL1B secr inh: 16.3; Vif-APOBEC3F blk: -25.3%; Giardia kill: -3.3

What do the screens show for `O=C(/C=C/c1ccc(Cl)cc1)c1cccnc1`?
SW480 rerep: inconclusive; Vif-APOBEC3G blk: -29.7%; MCF10A rereplic: inconclusive; IL1B secr inh: inconclusive; Vif-APOBEC3F blk: 0.0%; Giardia kill: 5.9

Results for CN(C)c1ccc(/C=C2\C=Cc3cc([N+](=O)[O-])ccc32)cc1 ?
Vif-APOBEC3G blk: -2.9%

Results for C=CCOC(=O)C1=C[C@@H](c2cn(C(C)=O)c3ccccc23)C[C@@H](OCc2ccc(CO)cc2)O1 ?
SW480 rerep: -29.1%; Vif-APOBEC3G blk: -1.2%; MCF10A rereplic: 23.1µM*; IL1B secr inh: 12.8; Vif-APOBEC3F blk: -5.3%; Giardia kill: -10.1

How did COc1ccc(NC(=O)c2oc3ccccc3c2NC(=O)C2CCCCC2)c(OC)c1 do in these assays?
Vif-APOBEC3G blk: 3.4%; Vif-APOBEC3F blk: -2.9%

How did CCOC(=O)C1=C(C)Nc2sc(C(=O)c3ccc(F)cc3)c(N)c2C1c1ccc(C(=O)OC)cc1 (configuration not stated) do in these assays?
SW480 rerep: 16.4µM*; Vif-APOBEC3G blk: -4.8%; MCF10A rereplic: 2.59µM*; IL1B secr inh: -10.2; Vif-APOBEC3F blk: 3.4%; Giardia kill: -8.6

How did Cc1ccc(SC[C@H](Cc2ccccc2)N2CCN(CCc3ccccc3)CCC2=O)cc1 do in these assays?
SW480 rerep: -4.7%[9.22 µM]; Vif-APOBEC3G blk: 1.8%; MCF10A rereplic: -25.0%; IL1B secr inh: -17.5; Vif-APOBEC3F blk: -0.5%; Giardia kill: -1.2

How did CC(=O)c1ccc(OCC(=O)N2CCCC2c2ccc3c(c2)OCCCO3)cc1 (configuration not stated) do in these assays?
SW480 rerep: -0.6%; Vif-APOBEC3G blk: 1.2%; MCF10A rereplic: -0.5%; IL1B secr inh: 5.6; Vif-APOBEC3F blk: -9.2%; Giardia kill: 17.6

How did COc1ccc(CCNC(=O)Cn2nc(-c3ccc(Cl)cc3)ccc2=O)cc1OC do in these assays?
Vif-APOBEC3G blk: -0.4%; Vif-APOBEC3F blk: -19.0%

Results for COc1cc(C(=O)C(=O)c2cc(OC)c(O)c(OC)c2)cc(OC)c1O ?
SW480 rerep: -1.6%; Vif-APOBEC3G blk: -0.6%; MCF10A rereplic: -1.7%; IL1B secr inh: 5.4; Vif-APOBEC3F blk: -13.0%; Giardia kill: -10.3

What do the screens show for `O=C(c1cc2nc(-c3ccc(F)cc3)cc(C(F)(F)F)n2n1)N1CCCCC1c1cccnc1` (configuration not stated)?
SW480 rerep: inconclusive; Vif-APOBEC3G blk: -1.8%; MCF10A rereplic: inconclusive; IL1B secr inh: -62.0*; Vif-APOBEC3F blk: -37.2%; Giardia kill: 1.3

Results for S=C(NCc1ccco1)N1CCN(c2ccccc2Cl)CC1 ?
SW480 rerep: 3.4%[1.84 µM]; Vif-APOBEC3G blk: 1.7%; MCF10A rereplic: 14.7%; IL1B secr inh: -9.0; Vif-APOBEC3F blk: -0.2%; Giardia kill: -18.2

What do the screens show for `CC(C)OCCCNc1ncnc2c1[nH]c1ccccc12`?
SW480 rerep: 0.0%; Vif-APOBEC3G blk: 0.8%; MCF10A rereplic: -4.8%; IL1B secr inh: -93.0*; Vif-APOBEC3F blk: 0.1%; Giardia kill: 3.5

How did c1csc(-c2nc3c4ccccc4c4ccccc4c3[nH]2)c1 do in these assays?
SW480 rerep: 2.3%; Vif-APOBEC3G blk: -24.3%; MCF10A rereplic: inconclusive; IL1B secr inh: -5.3; Vif-APOBEC3F blk: -0.9%; Giardia kill: -12.3

How did c1ccc2c(c1)CC(N1CCCCC1)c1ccccc1N2 (configuration not stated) do in these assays?
SW480 rerep: -0.4%; Vif-APOBEC3G blk: 3.3%; MCF10A rereplic: 4.5%; IL1B secr inh: -5.5; Vif-APOBEC3F blk: -2.0%; Giardia kill: -7.5

How did Fc1ccc(C[n+]2csc3ccccc32)cc1 do in these assays?
SW480 rerep: 7.6%; Vif-APOBEC3G blk: -1.3%; MCF10A rereplic: inconclusive; IL1B secr inh: -115.2*; Vif-APOBEC3F blk: 9.5%; Giardia kill: -12.4

What do the screens show for `COc1ccc(C(=O)N2CCC(c3ccncc3)CC2)cc1OC`?
Vif-APOBEC3G blk: 2.2%; Vif-APOBEC3F blk: -6.4%

What do the screens show for `COc1ccc(/C=C2/SC(=S)N(CCCC(=O)Nc3ccc(O)cc3)C2=O)cc1`?
SW480 rerep: 1.8%; Vif-APOBEC3G blk: -15.8%; MCF10A rereplic: inconclusive; IL1B secr inh: -16.7; Vif-APOBEC3F blk: inconclusive; Giardia kill: -6.5

How did COc1cc2ccccc2cc1C(=O)Nc1cc(C)ccn1 do in these assays?
SW480 rerep: inconclusive; Vif-APOBEC3G blk: -5.5%; MCF10A rereplic: inconclusive; IL1B secr inh: -56.8*; Vif-APOBEC3F blk: -7.2%; Giardia kill: 2.9

How did CCn1c(SCC(=O)N/N=C/c2ccc(OC)c(OC)c2)nc2ccccc21 do in these assays?
SW480 rerep: -4.1%; Vif-APOBEC3G blk: -0.4%; MCF10A rereplic: 18.4%; IL1B secr inh: 6.5; Vif-APOBEC3F blk: 7.6%; Giardia kill: -11.3

Results for COc1ccccc1CN(Cc1cc2cc(C)ccc2[nH]c1=O)Cc1nnnn1Cc1ccco1 ?
SW480 rerep: 5.0%; Vif-APOBEC3G blk: -1.0%; MCF10A rereplic: 21.9%; IL1B secr inh: -62.3*; Vif-APOBEC3F blk: -9.0%; Giardia kill: -0.7

How did N#Cc1ccc(NC(=O)COCc2cc(-c3ccc4c(c3)OCO4)on2)cc1 do in these assays?
Vif-APOBEC3G blk: -0.6%; Vif-APOBEC3F blk: -2.3%
